aSyn UTR act = Activators working through SNCA 5'UTR binding (MLPCN). alpha-synuclein 5'UTR reporter, activators screen. 300,000 tested, 7.1% active. activity score, % (tested at 7.5 µM), hits read low; in the data active means activity score below about -60%
* = called active by the depositor. Only a sample is shown.

How did O=C(/C=C/c1ccccc1)Nc1cccnc1Oc1ccccc1F do in these assays?
aSyn UTR act: -126*

How did COc1ccc(-c2nc3ccccn3c2CN2CCN(c3ccccc3F)CC2)cc1 do in these assays?
aSyn UTR act: -76*

What do the screens show for `CC(C)OC(=O)/C(C#N)=C/c1c[nH]c2ccccc12`?
aSyn UTR act: -80*

What do the screens show for `Clc1ccc(C#Cc2cccnc2)cc1`?
aSyn UTR act: -187*

Results for CC(=O)c1ccc(OCc2cc(C(=O)N3CCCCC3c3cccnc3)no2)cc1 (stereo not drawn) ?
aSyn UTR act: -83*

Results for COc1cc2c(O)c3c(c(-c4ccc5c(c4)OCO5)c2cc1OC)C(=O)OC3 ?
aSyn UTR act: 108

Results for Nc1cc(N)nc(SCC(=O)Nc2ccc(Br)cc2Cl)n1 ?
aSyn UTR act: -79*

Results for CC(=O)Nc1ccc(N/C=C/C(=O)c2ccc(Br)cc2)cc1 ?
aSyn UTR act: -95*

Results for CCN=c1scc(-c2ccc(F)cc2)n1/N=C/c1ccccn1 ?
aSyn UTR act: -73*

How did CC1CCCCN1C(=O)c1cc(-c2ccc(Cl)c(Cl)c2)on1 (stereo not drawn) do in these assays?
aSyn UTR act: -222*

What do the screens show for `COc1cccc(NC(=O)c2cc3ccccc3cc2OC)c1`?
aSyn UTR act: -151*

How did O=C(NC1CCCCCCC1)c1cc(F)c(F)cc1Cl do in these assays?
aSyn UTR act: -81*

What do the screens show for `O=C(CN1CC(=O)Oc2ccccc21)OCC(=O)c1ccccc1`?
aSyn UTR act: -100*

Results for CCCN1CCc2c(sc(NC(=S)NC(=O)c3ccccc3)c2C#N)C1 ?
aSyn UTR act: -140*

What do the screens show for `Cc1cccc(Cc2nnc(CCC(=O)N(C)CCc3ccccc3)o2)c1`?
aSyn UTR act: -137*

What do the screens show for `CCCCC(=O)NC(c1ccccc1)c1ccc2cccnc2c1O` (stereo not drawn)?
aSyn UTR act: 68

What do the screens show for `Cc1cccc(CSc2nnc(-c3ccco3)n2C)c1`?
aSyn UTR act: -70*

Results for Cn1cc(/C=N/n2cnc3scc(-c4ccccc4)c3c2=O)c2ccccc21 ?
aSyn UTR act: 66

Results for C/C(=N/Nc1ccnc2cc(Cl)ccc12)c1ccc(N)cc1 ?
aSyn UTR act: -177*

What do the screens show for `Cc1oc(-c2ccc(-c3ccccc3)cc2)nc1CN(CCO)C(C)C`?
aSyn UTR act: -182*

Results for COc1ccc(CCn2nc(C)c([N+](=O)[O-])c2C)cc1 ?
aSyn UTR act: -101*

What do the screens show for `O=C(N/N=C/C=C/c1ccccc1)c1ccccn1`?
aSyn UTR act: -166*

What do the screens show for `Cc1ccc(OCCNC(=O)c2ccc3c(c2)OCO3)cc1`?
aSyn UTR act: -62*

How did COc1cccc(OCc2cc(C(=O)N3CCNC(=O)C3Cc3ccccc3)no2)c1 (stereo not drawn) do in these assays?
aSyn UTR act: -74*

How did Oc1ccc(-c2csc(-c3cccnc3)n2)cc1O do in these assays?
aSyn UTR act: -96*

How did CN(C)c1ccc(C(=O)c2ccccc2C(=O)O)cc1[N+](=O)[O-] do in these assays?
aSyn UTR act: -77*

What do the screens show for `CCN(CC(=O)Nc1ccc2c(c1)OCCO2)C(=O)/C=C/c1cccc(OC)c1OC`?
aSyn UTR act: -93*

Results for COc1ccccc1-c1nc(-c2ccccn2)no1 ?
aSyn UTR act: 77

How did CN(C(=O)c1ccncc1)c1nnc(-c2ccccn2)s1 do in these assays?
aSyn UTR act: -66*

Results for CN(CC(=O)Nc1nc2ccccc2s1)S(=O)(=O)c1ccccc1 ?
aSyn UTR act: -83*

How did O=C(NCCc1ccc2c(c1)OCCO2)c1ccccc1F do in these assays?
aSyn UTR act: -110*

Results for CC1CCc2c(sc(NC(=O)COC(=O)C3CCCO3)c2C#N)C1 (stereo not drawn) ?
aSyn UTR act: -68*

Results for Cc1ccc(C)c(NC(=O)c2cc(-c3cc(C)ccc3O)n[nH]2)c1 ?
aSyn UTR act: -211*

What do the screens show for `CC(=O)c1c(C)[nH]c(C(=O)NCCc2cccc(C)c2)c1C`?
aSyn UTR act: -170*

How did O=C(N/N=C/c1ccc(OCC(=O)N2CCCCC2)cc1)c1ccccc1O do in these assays?
aSyn UTR act: -74*

Results for Cc1sc(NC(=O)/C=C/c2ccco2)c(C(=O)O)c1C ?
aSyn UTR act: -118*

How did O=C(CCCc1nc(-c2ccccc2Cl)no1)NC1CCCC1 do in these assays?
aSyn UTR act: 99

Results for CN(C)CCCN(C(=O)CCc1ccccc1)c1nc2ccc(F)cc2s1 ?
aSyn UTR act: -70*

How did CSc1ccc(C(=O)N2CCc3ccc(NC(=O)c4ccccn4)cc3C2)cc1 do in these assays?
aSyn UTR act: -73*

What do the screens show for `CCCn1cnc2cc(NCc3ccccn3)ccc21`?
aSyn UTR act: -71*

How did Cc1ccc2nc(SC(C)C(=O)N3CCCCC3)[nH]c2c1 (stereo not drawn) do in these assays?
aSyn UTR act: -81*

Results for O=C(CCC1CCCCC1)Nc1nccs1 ?
aSyn UTR act: -62*

What do the screens show for `Cc1ccc(C)c(NS(=O)(=O)c2ccc(-c3cnc(C4CC4)o3)cc2)c1`?
aSyn UTR act: 93

Results for Cc1nc2sc(-c3ccccc3)nn2c(=O)c1Br ?
aSyn UTR act: -78*

How did CC(C)(C)c1ccc(N=C2SCC(=O)N2Cc2cccs2)cc1 do in these assays?
aSyn UTR act: -72*

How did CC(C)(C)n1nc(-c2ccc(Cl)cc2)c2c(N)ncnc21 do in these assays?
aSyn UTR act: 105

What do the screens show for `N=c1c2c(n(Cc3cccc(Cl)c3)c3c1CCC3)CCCC2`?
aSyn UTR act: 55

How did COc1cccc(-c2nnc3sc(-c4ccccn4)nn23)c1 do in these assays?
aSyn UTR act: -103*

How did CCCCn1nnc(N(C(=O)c2cccs2)C(=O)c2cccs2)n1 do in these assays?
aSyn UTR act: -89*

Results for O=C(c1cnc2nc3ccccc3n2c1)c1cc(F)ccc1O ?
aSyn UTR act: -78*

How did O=c1oc2cc(OCc3ccc(F)cc3F)ccc2cc1-c1ccccn1 do in these assays?
aSyn UTR act: -101*

What do the screens show for `CC(=O)Nc1ccc(NC(=O)c2sc3nc4n(c(=O)c3c2C)CCCCC4)cc1`?
aSyn UTR act: 76

What do the screens show for `CCc1ccc(Oc2cc(C)nc(N)n2)cc1`?
aSyn UTR act: -92*

Results for CC1CN(C(=O)c2ccccc2)C(=Nc2cccc(S(=O)(=O)N(C)C)c2)S1 (stereo not drawn) ?
aSyn UTR act: 41

What do the screens show for `c1ccc(N2CCN(c3ccccc3)C2c2cccs2)cc1`?
aSyn UTR act: -108*

What do the screens show for `CN(C)c1ccc(NC(=S)c2ccccn2)cc1`?
aSyn UTR act: 97

What do the screens show for `COc1ccc(NC(=O)c2ccccc2C)cc1`?
aSyn UTR act: -132*

What do the screens show for `CCC(=O)NCCc1nc2cc(NC(=O)c3ccccc3OC)ccc2n1C`?
aSyn UTR act: -71*

How did Cc1ccc(-c2cc(N)n(-c3ccc(C)cc3)n2)cc1 do in these assays?
aSyn UTR act: -124*

Results for O=C1NC(c2ccccc2)=N/C1=C/c1ccco1 ?
aSyn UTR act: -270*

What do the screens show for `COc1cc2c(cc1NC(=O)C(C)Sc1cccc[n+]1[O-])oc1ccccc12` (stereo not drawn)?
aSyn UTR act: -241*

Results for O=C(Nc1nc2ccc(Cl)cc2s1)c1cccc(N2C(=O)CCC2=O)c1 ?
aSyn UTR act: -78*
